Test results: ChEMBL document CHEMBL3988442, “University of Dundee, Small-Polar-MMV Screening Library” (2021)

These molecules were tested against T1, Aspartate--tRNA(Asp/Asn) ligase (Mycobacterium tuberculosis (strain ATCC 25618 / H37Rv)) (UniProt P9WFW3) (assay: Assay for Asp RNA synthetase-1 from Mycobacterium tuberculosis). Conditions: 30 µM.
T1 sequence (whole entry): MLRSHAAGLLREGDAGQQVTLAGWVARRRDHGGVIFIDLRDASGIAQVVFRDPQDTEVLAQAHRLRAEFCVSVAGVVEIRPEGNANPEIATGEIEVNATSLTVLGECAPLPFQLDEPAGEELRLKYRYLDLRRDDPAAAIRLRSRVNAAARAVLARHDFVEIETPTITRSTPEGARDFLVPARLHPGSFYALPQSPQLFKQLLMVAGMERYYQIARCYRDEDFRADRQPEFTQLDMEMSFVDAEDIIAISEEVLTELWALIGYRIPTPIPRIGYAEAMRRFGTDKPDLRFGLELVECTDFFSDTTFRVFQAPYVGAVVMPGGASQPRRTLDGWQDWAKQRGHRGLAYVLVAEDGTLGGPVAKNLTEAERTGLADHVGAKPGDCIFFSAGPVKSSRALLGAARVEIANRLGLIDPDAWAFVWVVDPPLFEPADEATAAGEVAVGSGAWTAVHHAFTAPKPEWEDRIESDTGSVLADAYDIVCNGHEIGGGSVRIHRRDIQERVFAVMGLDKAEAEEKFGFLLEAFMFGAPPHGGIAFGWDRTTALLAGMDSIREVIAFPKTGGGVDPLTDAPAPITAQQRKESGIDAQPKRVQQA
Format: functional
Design: scale not given: direction of the effect not stated beside the values
For `CCn1cnnc1C1CCN(C(=O)C(OC)c2ccccc2)CC1` (stereo not given), the Percent Effect was -2.71%. Work on `CCOCCCn1c(NC(=O)c2ccc(C)nc2)nc2ccccc21` yielded a Percent Effect of -3.79%. `COCCc1noc(CNCC2CCCN2c2cccnn2)n1` (stereo not given) showed a Percent Effect of 4.93%. For `Cc1ccc(C(=O)N2CCN(C(=O)NC(C)Cn3ccnc3)CC2)o1` (stereo not given), the Percent Effect was -1.92%. In the case of `Cc1noc(C)c1CNC(=O)N1CCC(C(O)c2ccccc2)CC1` (stereo not given), the Percent Effect is reported as -2.1%. `CCn1cnnc1C1CCN(C(=O)COCCc2ccccc2)CC1` gave a Percent Effect of -3.95%. In the case of `Cc1cc(NC(=O)CN2CCN(c3nccs3)C(C)C2)n(C)n1` (stereo not given), the Percent Effect is reported as 7.92%. `COCc1cccc(C(=O)N2CCCCC2c2nccs2)c1` (stereo not given) gave a Percent Effect of -3.8%. For `CCS(=O)(=O)N1C[C@H]2C[C@H](C(=O)N(C)C)[C@@H](C1)O2`, the Percent Effect was 3.87%. Molecule `CCOC(=O)c1sc2ccsc2c1CNC(=O)CC` has a Percent Effect of 1.08%. `CC(C)c1nnc2n1CCN(CC(=O)N1CCc3ccccc3C1)C2` showed a Percent Effect of -3.72%. With `CC(C(=O)NCc1ccnc(N(C)C)c1)n1cncn1` (stereo not given) the Percent Effect was 0.0335%. Molecule `O=C(NCCCN1CCOCC1)Nc1cnc2cc(Cl)ccc2c1O` has a Percent Effect of 1.35%. `NC(=O)c1cccc(CC2CCN(C(=O)CO)C2)c1` (stereo not given) gave a Percent Effect of 3.02%. `Cc1ccn(-c2ccc(C(=O)N3CCCC(n4ccnc4)C3)cc2)n1` (stereo not given) showed a Percent Effect of 3.8%. `CC(=O)Nc1nc(C2CCN(C(C)=O)CC2)cs1` gave a Percent Effect of -1.69%. With `Cn1c(CC2CCS(=O)(=O)C2)nnc1SCCOc1cccc(Cl)c1` (stereo not given) the Percent Effect was 2.13%. For `c1cnn(CC2CN(Cc3nc(-c4ccsc4)no3)CCO2)c1` (stereo not given), the Percent Effect was -2.68%. `CCOC(=O)CCNC(=O)N1CCN(c2nc3ccccc3n2C)CC1` showed a Percent Effect of -4.71%. In the case of `CCOc1ccc(NC(=O)c2cnc(N3CCCC3)nc2C)cc1`, the Percent Effect is reported as -4.56%. Work on `COc1cccc(C2CC(=O)Nc3nc(N)sc32)c1OC` (stereo not given) yielded a Percent Effect of 65.3%. For `COc1cc(CN(C)C(=O)Cc2c(C)nn(C)c2C)ccc1OC(F)F`, the Percent Effect was -2.09%. In the case of `CCNC(=O)[C@@H]1C[C@@H](NC(=O)c2cccnc2O)CN1Cc1ccsc1`, the Percent Effect is reported as -2.94%. `Cc1ncsc1C(=O)NCc1cccs1` was tested, and the Percent Effect was -1.72%. `Cc1ccc(CN(Cc2cccnc2)C2CC(C)(C)NC(C)(C)C2)s1` showed a Percent Effect of 3.32%. `Cc1cnn(CC2CCCCN2C(=O)CN(C)C2CC2)c1` (stereo not given) showed a Percent Effect of 2.98%. With `Cc1cnn(C2CCCN(C(=O)CCc3nccs3)C2)c1` (stereo not given) the Percent Effect was -2.71%. Work on `Cc1cc2n(n1)CC(CNCc1ccnc(-n3ccnc3C)c1)CN2` (stereo not given) yielded a Percent Effect of -2.39%. `COc1ccc(CNCc2ccnc(N3CCOCC3)c2)c(OC)c1` showed a Percent Effect of 1.38%. For `Cc1noc(C)c1CN1CC[C@H]2OCC[C@@H](C(=O)NCC3CC3)[C@@H]2C1`, the Percent Effect was -1.49%. Work on `COCC(O)CNC(=O)c1coc(COc2ccc3sc(C)nc3c2)n1` (stereo not given) yielded a Percent Effect of 5.55%. Work on `CN(C(=O)C1CSCN1S(=O)(=O)c1ccc(F)cc1)C1CC1` (stereo not given) yielded a Percent Effect of -0.268%. Molecule `COc1ccc(OCCCN2CCOC(Cn3cccn3)C2)cc1` (stereo not given) has a Percent Effect of -0.393%. `CC(Cn1cccn1)NC(=O)Cc1cccs1` (stereo not given) showed a Percent Effect of -2.6%. `O=C(CCc1cc2n(n1)CCCN(C(=O)c1ccccn1)C2)NC1CC1` showed a Percent Effect of -1.14%. `CNc1cc(C2CCCN2Cc2ccccc2C(=O)O)ccn1` (stereo not given) showed a Percent Effect of -0.938%. In the case of `O=C(NCc1cc(O)ncn1)C1CCOc2ccccc2C1` (stereo not given), the Percent Effect is reported as -6.23%. With `CC(=O)N1CCC2(CC1)COCCN2Cc1ccc(F)cc1` the Percent Effect was -4.11%. In the case of `O=C(NCc1cccs1)[C@H]1CC[C@@H]2[C@@H](CCN2c2ncccn2)O1`, the Percent Effect is reported as 3.22%. `CN(C)C(=O)NC1COC2(CCN(Cc3nccn3C)CC2)C1` (stereo not given) was tested, and the Percent Effect was 2.7%.

The molecules below were run against Shiga toxin 2 (Escherichia coli O157:H7) (UniProt P09385+P09386) (assay: E. coli 0.157:H7 Shiga Toxin SOP - stx2 screening assay). Conditions: 30 µM.
Format: functional
Design: scale not given: direction of the effect not stated beside the values
Work on `CCn1cnnc1C1CCN(C(=O)C(OC)c2ccccc2)CC1` (stereo not given) yielded a Percent Effect of 9.67%. For `CCOCCCn1c(NC(=O)c2ccc(C)nc2)nc2ccccc21`, the Percent Effect was 14.9%. With `COCCc1noc(CNCC2CCCN2c2cccnn2)n1` (stereo not given) the Percent Effect was -3.58%. Work on `Cc1ccc(C(=O)N2CCN(C(=O)NC(C)Cn3ccnc3)CC2)o1` (stereo not given) yielded a Percent Effect of 17.6%. With `Cc1noc(C)c1CNC(=O)N1CCC(C(O)c2ccccc2)CC1` (stereo not given) the Percent Effect was -19.9%. For `CCn1cnnc1C1CCN(C(=O)COCCc2ccccc2)CC1`, the Percent Effect was -20.2%. With `Cc1cc(NC(=O)CN2CCN(c3nccs3)C(C)C2)n(C)n1` (stereo not given) the Percent Effect was 7.19%. `COCc1cccc(C(=O)N2CCCCC2c2nccs2)c1` (stereo not given) gave a Percent Effect of 18.2%. For `CCS(=O)(=O)N1C[C@H]2C[C@H](C(=O)N(C)C)[C@@H](C1)O2`, the Percent Effect was -5.91%. `CCOC(=O)c1sc2ccsc2c1CNC(=O)CC` was tested, and the Percent Effect was -9.72%. `CC(C)c1nnc2n1CCN(CC(=O)N1CCc3ccccc3C1)C2` showed a Percent Effect of -17%. With `CC(C(=O)NCc1ccnc(N(C)C)c1)n1cncn1` (stereo not given) the Percent Effect was -9.74%. Work on `O=C(NCCCN1CCOCC1)Nc1cnc2cc(Cl)ccc2c1O` yielded a Percent Effect of -13.4%. Work on `NC(=O)c1cccc(CC2CCN(C(=O)CO)C2)c1` (stereo not given) yielded a Percent Effect of -19.3%. `Cc1ccn(-c2ccc(C(=O)N3CCCC(n4ccnc4)C3)cc2)n1` (stereo not given) showed a Percent Effect of -14.7%. Molecule `CC(=O)Nc1nc(C2CCN(C(C)=O)CC2)cs1` has a Percent Effect of -0.268%. `Cn1c(CC2CCS(=O)(=O)C2)nnc1SCCOc1cccc(Cl)c1` (stereo not given) showed a Percent Effect of -13%. For `c1cnn(CC2CN(Cc3nc(-c4ccsc4)no3)CCO2)c1` (stereo not given), the Percent Effect was 35%. `CCOC(=O)CCNC(=O)N1CCN(c2nc3ccccc3n2C)CC1` gave a Percent Effect of -68.4%. In the case of `CCOc1ccc(NC(=O)c2cnc(N3CCCC3)nc2C)cc1`, the Percent Effect is reported as -10.5%. With `COc1cccc(C2CC(=O)Nc3nc(N)sc32)c1OC` (stereo not given) the Percent Effect was -20%. Work on `COc1cc(CN(C)C(=O)Cc2c(C)nn(C)c2C)ccc1OC(F)F` yielded a Percent Effect of -4.8%. With `CCNC(=O)[C@@H]1C[C@@H](NC(=O)c2cccnc2O)CN1Cc1ccsc1` the Percent Effect was 19.7%. Molecule `Cc1ncsc1C(=O)NCc1cccs1` has a Percent Effect of 1.3%. `Cc1ccc(CN(Cc2cccnc2)C2CC(C)(C)NC(C)(C)C2)s1` showed a Percent Effect of 13.4%. Work on `Cc1cnn(CC2CCCCN2C(=O)CN(C)C2CC2)c1` (stereo not given) yielded a Percent Effect of -50.8%. Work on `Cc1cnn(C2CCCN(C(=O)CCc3nccs3)C2)c1` (stereo not given) yielded a Percent Effect of 20%. Work on `Cc1cc2n(n1)CC(CNCc1ccnc(-n3ccnc3C)c1)CN2` (stereo not given) yielded a Percent Effect of -3.5%. Molecule `COc1ccc(CNCc2ccnc(N3CCOCC3)c2)c(OC)c1` has a Percent Effect of 17.1%. `Cc1noc(C)c1CN1CC[C@H]2OCC[C@@H](C(=O)NCC3CC3)[C@@H]2C1` showed a Percent Effect of -13.8%. In the case of `COCC(O)CNC(=O)c1coc(COc2ccc3sc(C)nc3c2)n1` (stereo not given), the Percent Effect is reported as -20%. For `CN(C(=O)C1CSCN1S(=O)(=O)c1ccc(F)cc1)C1CC1` (stereo not given), the Percent Effect was 7.34%. `COc1ccc(OCCCN2CCOC(Cn3cccn3)C2)cc1` (stereo not given) was tested, and the Percent Effect was 5.03%. For `CC(Cn1cccn1)NC(=O)Cc1cccs1` (stereo not given), the Percent Effect was -16.8%. `O=C(CCc1cc2n(n1)CCCN(C(=O)c1ccccn1)C2)NC1CC1` showed a Percent Effect of 9.76%. `CNc1cc(C2CCCN2Cc2ccccc2C(=O)O)ccn1` (stereo not given) gave a Percent Effect of -8.27%. `O=C(NCc1cc(O)ncn1)C1CCOc2ccccc2C1` (stereo not given) was tested, and the Percent Effect was 16%. In the case of `CC(=O)N1CCC2(CC1)COCCN2Cc1ccc(F)cc1`, the Percent Effect is reported as -2.06%. `O=C(NCc1cccs1)[C@H]1CC[C@@H]2[C@@H](CCN2c2ncccn2)O1` gave a Percent Effect of -3.66%. With `CN(C)C(=O)NC1COC2(CCN(Cc3nccn3C)CC2)C1` (stereo not given) the Percent Effect was -6.31%.
